SMILES strings stand for the structures. Records with an inconclusive call do not appear. Values without a mark were called inactive. Active and inactive are the calls of the source. Calls follow the shape of the full dose curve.
% is scaled to controls: 0 for no effect and ±100 for the full control effect.

A short description of the assay: qHTS assay to identify small molecule agonists of H2AX - cell viability counter screen (AID 1224847). Also: top concentration of the series differs between compounds; nearly all actives have a fitted effect of over 30% in size. The settings on record: CHO-K1 viability, CellTiter-Glo luminescence, 3 h; series mostly up to 154 µM. An excerpt:
National Center for Advancing Translational Sciences [NCATS]
NIH Chemical Genomics Center [NCGC]
U.S. Environmental Protection Agency [EPA]
National Institutes of Environmental Health Sciences [NIEHS]
National Toxicology Program [NTP]
U.S. Food and Drug Administration [FDA]
HTRF phospho-H2AX (Ser139) assay (Cisbio Bioassays, US) enables the quantitative detection of the histone variant H2AX when phosphorylated on serine 139. When double-stranded DNA breaks, either by ionizing radiation or endogenous physiological processes, H2AX becomes phosphorylated at Ser139. This phospho-Ser139 serves as a sensitive biomarker for the detection of such breaks, localizing the site of DNA repair. So, HTRF phospho-H2AX Ser139 is a pertinent assay to study genome stability, the cell cycle, DNA repair, and it serves as a biomarker for cancer, and to understand aging. Wild type CHO-K1 cells were used to identify the inducers of Phospho-H2AX Ser 139 from the Tox21 compound collections. Also cytotoxicity of the Tox21 10K compound library against the CHO-K1 cell line was tested by measuring the cell viability using CellTiter-Glo assay (Promega, Madison, WI).
Tox21 Assay Protocol Summary:
The CHO-K1 cells suspended in culture medium containing 10% FBS were dispensed at 1000 cells/ 3 ul/well in 1536-well white wall/solid bottom plates (Greiner Bio-One North America, NC) using a Multidrop Combi (Thermo Fisher Scientific Inc., Waltham, MA). After the assay plates were incubated at 37C overnight, 23 nl of compounds at 15 concentrations (from 5-48 columns) or positive control (from 1 to 4 columns) were transferred to the assay plates using a Pintool station (Wako, San Diego, CA) into each well resulting in a final DMSO concentration of 0.76%. After 3hr incubation at 37C, 3 uL/well CellTiter-Glo luminescent cell viability reagent (Promega Corporation, Madison, WI) was added using a Flying Reagent Dispenser (FRD) (Aurora Discovery, CA). After incubation at room temperature for 30 min, the luminescence intensity was read using a ViewLux plate reader (PerkinElmer, Waltham, MA).
(In general: In qHTS, concentration-response curves come from the screen itself.)
Regarding `c1cc2ccc3ccc4ccc5cccc6c(c1)c2c3c4c56`, the activity change, negative = cytotoxicity was 0.956% [at 5.43 µM].

On to `CCCCOCCCC`, for which the molecule was classed as inactive.

Consider `COc1cc2nc(N3CCN(C(=O)C4CCCO4)CC3)nc(N)c2cc1OC` (stereo not given), for which the result was inactive.

Turning to `CCOC(=O)COc1ccc2c(C)c(CCN(CC)CC)c(=O)oc2c1Cl`, the outcome was inactive.

In the case of `CC(C)(C)C(=O)CC(=O)C(C)(C)C`, the molecule was classed as inactive.

Consider `c1coc(Cn2cccc2)c1`, for which the molecule was called inactive.

Consider `COc1cc(C(=O)NC2CCCNC2)cc(OC)c1OC` (stereo not given), for which the molecule was called inactive.

Turning to `Cc1cccc(N)n1`, the outcome was inactive.

`CC1(C)CC(N)CC(C)(C)N1`: the molecule was called inactive.

Consider `C[C@H]1COc2c(C3(N)CC3)c(F)cc3c(=O)c(C(=O)O)cn1c23`, for which the result was inactive.

Consider `CCCCc1ccc(Cl)cc1`, for which the molecule was called inactive.

Consider `CCCCCCCCC1CO1` (stereo not given), for which the call was inactive.

With `Cc1ccccc1C#N`, the molecule was called inactive.

`Clc1cc(Cl)c(Cl)c(Cl)c1Cl`: the outcome was inactive.

Turning to `CC(=O)Nc1ccc(S(=O)(=O)Nc2cc(C)on2)cc1`, the molecule was classed as inactive.

On to `CCCCN=C(N)N=C(N)N`, for which the molecule was classed as inactive.

In the case of `CCOC(=O)c1ccc(N(C)C)cc1`, the molecule was classed as inactive.

`CC(C)C(=O)Nc1cccc(C2CN3CCSC3=N2)c1` (stereo not given): the molecule was classed as inactive.

For the molecule `O=C1c2ccccc2C(=O)N1CO`, the molecule was called inactive.

In the case of `NCC1CCC(C(=O)Oc2ccc(CCC(=O)O)cc2)CC1` (stereo not given), the molecule was classed as inactive.

Turning to `CCN(CC)CC`, the outcome was inactive.

Regarding `COC(=O)c1ccccc1Cl`, the outcome was inactive.

Take `Cc1nnc(C(=O)NC(C)(C)c2nc(C(=O)NCc3ccc(F)cc3)c(O)c(=O)n2C)o1`: the molecule was classed as inactive.

On to `C/C=C(\C)C(=O)OC/C=C(\C)CCC=C(C)C`, for which the result was inactive.

Consider `CN(C)c1cc(NC(=O)CNC(C)(C)C)c(O)c2c1C[C@H]1C[C@H]3[C@H](N(C)C)C(=O)C(C(N)=O)=C(O)[C@@]3(O)C(=O)C1=C2O`, for which the molecule was classed as inactive.

For `C=C(C)C(=O)OCCOC1CC2CC1C1C=CCC21` (stereo not given), the call was inactive.

As for `N#Cc1cc(NC(=O)C(=O)O)c(Cl)c(NC(=O)C(=O)O)c1`, the call was inactive.

As for `CN(C)CCC[C@@]1(c2ccc(F)cc2)OCc2cc(C#N)ccc21`, the molecule was called inactive.

Regarding `O=C(OOC(=O)c1ccccc1)c1ccccc1`, the call was inactive.

As to `Cc1cc(=O)oc2cc(O[C@@H]3SC[C@@H](O)[C@H](O)[C@H]3O)ccc12`, the molecule was called inactive.

As for `CC(C)CC(O)Cc1ccccc1` (stereo not given), the outcome was inactive.

With `COc1ccc2cc(CCC(C)=O)ccc2c1`, the outcome was inactive.

As to `CC(C)(O)c1ccc(C(C)(C)O)cc1`, the molecule was called inactive.

In the case of `CCc1ncc(C)[nH]1`, the molecule was called inactive.

Regarding `CC1=C(O)C(=O)CO1`, the result was inactive.

In the case of `C/C=C/C(=O)CCCC`, the outcome was inactive.

Regarding `CCCC(=O)CC`, the molecule was called inactive.

In the case of `CCCCN(CCCC)CCCCCCN(CCCC)CCCC`, the result was inactive.

On to `C=CCCCCCCCCOC(C)=O`, for which the result was inactive.

With `NC(=O)CC[C@@H](N)C(=O)O`, the molecule was called inactive.

Values taken from PubChem BioAssay (Tox21).
